PubChem BioAssay AID651819 (National Center for Advancing Translational Sciences (NCATS), 2012)
Among all 360,000 compounds or so, about 1,100 (0.31%) were called active. The full list was thinned out, with actives kept by preference. A number with no mark means an inactive call. Cut-off read from the data, not from the text of the source: active = activity change below about -30%; inactive = the rest.

Test system: cytosolic chaperonin (CCT/TRiC complex)
Assay: High-Throughput Screening for Modulators of Cytosolic Chaperonin Activity
Conditions: purified chaperonin ATPase assay, HTRF ADP detection, 30 min; hits give low values
From the text: The eukaryotic chaperonin named TRiC (for TCP-1 ring complex), also called CCT (for chaperonin containing TCP1), is an essential and conserved chaperone required for the folding and activation of 10-15% of the proteins encoded by the human genome. […] Despite its central role in cellular folding, little is known about TRiC mechanism and mode of substrate binding. Currently, no specific TRiC inhibitors are available. Given the early promise of other chaperone-directed inhibitors as cancer therapeutics (e.g. HSP90 inhibitors), inhibitors of TRiC activity may also selectively target transformed cells and have potential use as therapeutics for cancer.
To this end, a miniaturized assay was developed to screen against the Molecular Libraries Small Molecule Repository (MLSMR).
NIH Chemical Genomics Center [NCGC]
NIH Molecular Libraries Probe Centers Network [MLPCN]
Assay Submitter (PI): Judith Frydman, Stanford University
1.5 uL/well TRiC enzyme suspended in buffer (30 mM TRIS pH7.4, 100 mM KCl, 5 mM MgCl2, 1 mM DTT) was added with BioRAPTR FRD dispenser at 40 nM or 20 nM (based on the enzymatic activity of used batches) final concentration to a white solid bottom medium binding 1536-well plate (Greiner Bio-One, Monroe, NC), and quickly spanned down. 23 nl/well of compound solutions in DMSO were added with a pintool transfer (Kalypsis, San Diego, CA) at a single 76 uM final concentration. Next, 1.5 µl/well ATP was dispensed with BioraptR at 10 uM final concentration after which the plates were incubated at 37 deg C for 30 min. HTRF(R) Transcreener(R) ADP (Cisbio US, Bedford, MA) detection reagents were prepared accordingly to the protocol and dispensed into the plate (1.5 uL/well each), incubated for 30 min at ambient temperature. Then, the plates were read using Envision reader with excitation at 330nm and emission at 615nm (Eu(3)-Cryptate donor signal) and 665nm (d2 acceptor signal). The ratio of […] was calculated for each well.
% is set by controls: 0 for no effect and ±100 for the full control effect.

| SMILES | activity change |
| --- | --- |
| CCOC(=O)c1c(C)c(C(=O)N2CCC3(CC2)OCCO3)c(C)n1CC | -3.47% |
| CC(C)(C)c1ccc(OC(=O)N2CCCCC2)cc1 | -0.84% |
| COc1ccc(CCn2c(O)c(C=NC3CC3)c(=O)[nH]c2=O)cc1OC | -0.86% |
| Cc1ccc(Cn2nnnc2CN2CCC(n3nnc4ccccc43)CC2)cc1 | -0.0525% |
| O=C1NC(=O)C(Cc2ccccc2)C(=O)N1 | -0.218% |
| O=C1NC(=O)C(C/C=C/c2ccccc2)C(=O)N1 | -117% (active) |
| CC(=O)Cc1ccc(OC(C)C)cc1 | -4.19% |
| CSC1=NP(=S)(SC)N(C)c2nc3n(c21)CCC3 (stereo not given) | -0.177% |
| Nc1ccc([N+](=O)[O-])cc1 | -35.1% (active) |
| COCCNC(=O)CN1C2CCC1CC(O)(c1cccnc1)C2 (stereo not given) | 0.503% |
